Measured values: ChEMBL document CHEMBL1961873, “Compounds: GSK PKIS; Assays: Nanosyn kinase panel” (2012)

Columns and labels:
[1] = target: Sphingosine kinase 1 (Homo sapiens) (UniProt Q9NYA1); settings: at 1 µM;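 note: mean SPHK1 inhibition value reported from the GSK PKIS kinase panel screen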
[2] = target: T1, Sphingosine kinase 2 (Homo sapiens) (UniProt Q9NRA0); settings: at 0.1 µM
T1 sequence (whole entry): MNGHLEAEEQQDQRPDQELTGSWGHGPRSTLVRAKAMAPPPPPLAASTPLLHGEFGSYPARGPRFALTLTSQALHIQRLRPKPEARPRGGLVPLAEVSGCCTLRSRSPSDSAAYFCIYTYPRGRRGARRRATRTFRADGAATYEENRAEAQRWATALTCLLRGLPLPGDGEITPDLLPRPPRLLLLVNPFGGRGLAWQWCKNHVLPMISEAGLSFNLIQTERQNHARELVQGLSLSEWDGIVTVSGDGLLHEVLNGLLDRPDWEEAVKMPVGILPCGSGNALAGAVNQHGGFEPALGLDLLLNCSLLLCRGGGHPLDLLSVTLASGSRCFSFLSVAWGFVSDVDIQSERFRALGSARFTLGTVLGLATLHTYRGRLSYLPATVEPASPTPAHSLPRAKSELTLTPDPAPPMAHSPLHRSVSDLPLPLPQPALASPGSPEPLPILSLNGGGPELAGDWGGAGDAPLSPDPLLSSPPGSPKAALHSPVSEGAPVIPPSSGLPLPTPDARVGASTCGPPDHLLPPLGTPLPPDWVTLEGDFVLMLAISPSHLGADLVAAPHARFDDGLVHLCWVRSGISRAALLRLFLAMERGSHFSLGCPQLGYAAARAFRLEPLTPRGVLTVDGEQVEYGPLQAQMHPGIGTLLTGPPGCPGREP

[3] = target: T1, Sphingosine kinase 2 (Homo sapiens); settings: at 1 µM
[4] = target: Casein kinase II subunit alpha (Homo sapiens) (UniProt P68400); settings: at 0.1 µM
[5] = target: Casein kinase II subunit alpha (Homo sapiens) (UniProt P68400); settings: at 1 µM
[6] = target: T2, Inhibitor of nuclear factor kappa-B kinase subunit alpha (Homo sapiens) (UniProt O15111); settings: at 0.1 µM
T2 sequence (whole entry): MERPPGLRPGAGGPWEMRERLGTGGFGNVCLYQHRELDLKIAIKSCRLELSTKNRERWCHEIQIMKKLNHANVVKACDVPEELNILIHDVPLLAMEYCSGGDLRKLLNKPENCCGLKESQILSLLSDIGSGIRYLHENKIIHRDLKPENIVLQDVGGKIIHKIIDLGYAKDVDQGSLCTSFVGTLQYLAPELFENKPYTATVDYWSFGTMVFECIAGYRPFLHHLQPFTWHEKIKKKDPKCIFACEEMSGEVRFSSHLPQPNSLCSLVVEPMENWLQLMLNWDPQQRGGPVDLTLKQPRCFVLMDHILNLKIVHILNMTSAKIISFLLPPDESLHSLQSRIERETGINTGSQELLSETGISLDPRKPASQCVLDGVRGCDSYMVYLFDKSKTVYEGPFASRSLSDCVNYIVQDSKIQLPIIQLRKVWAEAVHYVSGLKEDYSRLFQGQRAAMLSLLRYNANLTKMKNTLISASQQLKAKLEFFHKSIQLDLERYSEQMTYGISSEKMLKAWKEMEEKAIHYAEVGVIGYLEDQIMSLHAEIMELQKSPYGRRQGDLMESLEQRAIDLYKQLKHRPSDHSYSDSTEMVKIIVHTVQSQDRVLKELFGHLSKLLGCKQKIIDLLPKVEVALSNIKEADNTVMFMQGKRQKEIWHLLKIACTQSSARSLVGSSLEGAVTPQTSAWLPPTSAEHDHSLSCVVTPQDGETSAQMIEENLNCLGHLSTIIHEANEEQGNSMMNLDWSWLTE

[7] = target: T2, Inhibitor of nuclear factor kappa-B kinase subunit alpha (Homo sapiens); settings: at 1 µM
[8] = target: T3, Inhibitor of nuclear factor kappa-B kinase subunit beta (Homo sapiens) (UniProt O14920); settings: at 0.1 µM
T3 sequence (whole entry): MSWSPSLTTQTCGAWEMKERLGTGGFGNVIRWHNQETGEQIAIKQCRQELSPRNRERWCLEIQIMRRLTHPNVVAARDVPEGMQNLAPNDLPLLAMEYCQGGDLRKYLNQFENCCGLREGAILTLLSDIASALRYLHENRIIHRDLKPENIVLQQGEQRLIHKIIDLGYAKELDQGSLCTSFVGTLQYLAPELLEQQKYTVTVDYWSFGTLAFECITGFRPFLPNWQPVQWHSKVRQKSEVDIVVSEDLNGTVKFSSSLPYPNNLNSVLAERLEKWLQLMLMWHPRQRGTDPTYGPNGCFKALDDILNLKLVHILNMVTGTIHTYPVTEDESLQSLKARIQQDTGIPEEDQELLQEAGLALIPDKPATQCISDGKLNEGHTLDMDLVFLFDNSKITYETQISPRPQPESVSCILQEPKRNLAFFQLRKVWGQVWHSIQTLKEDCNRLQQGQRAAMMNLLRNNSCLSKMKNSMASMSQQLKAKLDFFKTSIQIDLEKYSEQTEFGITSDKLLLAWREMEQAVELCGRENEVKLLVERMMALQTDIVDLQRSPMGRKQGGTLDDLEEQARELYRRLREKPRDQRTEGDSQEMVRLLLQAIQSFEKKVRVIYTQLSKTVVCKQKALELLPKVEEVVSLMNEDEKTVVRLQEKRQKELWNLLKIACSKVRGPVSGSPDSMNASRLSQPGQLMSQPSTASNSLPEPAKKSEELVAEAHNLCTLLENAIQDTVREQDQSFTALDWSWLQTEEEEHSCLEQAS

[9] = target: T3, Inhibitor of nuclear factor kappa-B kinase subunit beta (Homo sapiens); settings: at 1 µM
[10] = target: T4, Inhibitor of nuclear factor kappa-B kinase subunit epsilon (Homo sapiens) (UniProt Q14164); settings: at 0.1 µM
T4 sequence (whole entry): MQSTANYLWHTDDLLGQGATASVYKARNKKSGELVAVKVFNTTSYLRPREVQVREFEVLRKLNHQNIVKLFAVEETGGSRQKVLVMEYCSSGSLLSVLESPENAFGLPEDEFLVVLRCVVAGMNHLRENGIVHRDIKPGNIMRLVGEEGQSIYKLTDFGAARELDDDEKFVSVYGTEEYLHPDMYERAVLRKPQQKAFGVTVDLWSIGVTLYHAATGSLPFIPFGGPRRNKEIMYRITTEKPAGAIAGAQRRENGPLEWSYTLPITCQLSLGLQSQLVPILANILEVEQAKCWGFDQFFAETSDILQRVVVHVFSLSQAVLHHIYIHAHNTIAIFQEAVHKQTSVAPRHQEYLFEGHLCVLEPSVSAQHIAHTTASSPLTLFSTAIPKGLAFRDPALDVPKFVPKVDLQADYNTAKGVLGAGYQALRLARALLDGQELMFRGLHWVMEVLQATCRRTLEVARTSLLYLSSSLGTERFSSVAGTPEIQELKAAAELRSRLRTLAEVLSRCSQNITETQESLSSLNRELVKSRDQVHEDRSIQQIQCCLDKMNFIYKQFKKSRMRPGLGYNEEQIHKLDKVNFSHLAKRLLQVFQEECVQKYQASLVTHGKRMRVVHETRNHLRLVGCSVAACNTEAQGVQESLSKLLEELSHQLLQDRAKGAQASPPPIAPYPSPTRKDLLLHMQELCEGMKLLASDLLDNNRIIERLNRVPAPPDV

[11] = target: T4, Inhibitor of nuclear factor kappa-B kinase subunit epsilon (Homo sapiens); settings: at 1 µM
[12] = target: T5, Serine/threonine-protein kinase Nek1 (Homo sapiens) (UniProt Q96PY6); settings: at 0.1 µM
T5 sequence (whole entry): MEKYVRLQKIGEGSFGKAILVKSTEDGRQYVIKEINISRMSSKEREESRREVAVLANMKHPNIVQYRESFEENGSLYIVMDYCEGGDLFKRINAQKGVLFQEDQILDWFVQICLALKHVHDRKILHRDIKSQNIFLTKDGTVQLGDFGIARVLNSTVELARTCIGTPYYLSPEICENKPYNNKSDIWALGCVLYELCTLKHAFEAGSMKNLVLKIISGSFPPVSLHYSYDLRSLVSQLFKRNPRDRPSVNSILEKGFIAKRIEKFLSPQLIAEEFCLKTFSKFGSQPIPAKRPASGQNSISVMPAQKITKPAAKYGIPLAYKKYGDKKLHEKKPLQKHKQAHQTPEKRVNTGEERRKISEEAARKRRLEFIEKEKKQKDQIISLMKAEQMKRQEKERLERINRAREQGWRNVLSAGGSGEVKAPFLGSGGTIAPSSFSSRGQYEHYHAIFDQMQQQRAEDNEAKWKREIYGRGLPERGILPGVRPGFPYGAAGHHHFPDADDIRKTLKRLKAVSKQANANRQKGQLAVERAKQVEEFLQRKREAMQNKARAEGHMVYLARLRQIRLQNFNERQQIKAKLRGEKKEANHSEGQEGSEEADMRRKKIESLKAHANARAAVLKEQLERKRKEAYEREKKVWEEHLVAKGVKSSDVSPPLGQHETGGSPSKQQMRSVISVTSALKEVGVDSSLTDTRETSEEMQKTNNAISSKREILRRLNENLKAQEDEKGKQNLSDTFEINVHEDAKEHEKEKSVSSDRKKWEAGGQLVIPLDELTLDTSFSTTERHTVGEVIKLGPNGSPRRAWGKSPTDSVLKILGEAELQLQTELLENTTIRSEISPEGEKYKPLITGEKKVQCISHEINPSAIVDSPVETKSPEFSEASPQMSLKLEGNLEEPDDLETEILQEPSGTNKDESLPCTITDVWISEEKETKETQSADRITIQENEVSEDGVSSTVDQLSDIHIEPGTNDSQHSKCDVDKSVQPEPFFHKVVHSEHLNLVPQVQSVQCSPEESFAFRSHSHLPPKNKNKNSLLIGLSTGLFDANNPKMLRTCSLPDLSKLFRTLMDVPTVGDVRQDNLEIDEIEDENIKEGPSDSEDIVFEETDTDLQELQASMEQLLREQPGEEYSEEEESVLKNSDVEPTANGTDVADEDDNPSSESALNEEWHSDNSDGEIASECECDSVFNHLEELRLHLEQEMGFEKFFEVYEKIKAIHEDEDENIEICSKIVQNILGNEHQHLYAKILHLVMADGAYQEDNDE

[13] = target: T5, Serine/threonine-protein kinase Nek1 (Homo sapiens); settings: at 1 µM
[14] = target: T6, Serine/threonine-protein kinase Nek2 (Homo sapiens) (UniProt P51955); settings: at 0.1 µM
T6 sequence (whole entry): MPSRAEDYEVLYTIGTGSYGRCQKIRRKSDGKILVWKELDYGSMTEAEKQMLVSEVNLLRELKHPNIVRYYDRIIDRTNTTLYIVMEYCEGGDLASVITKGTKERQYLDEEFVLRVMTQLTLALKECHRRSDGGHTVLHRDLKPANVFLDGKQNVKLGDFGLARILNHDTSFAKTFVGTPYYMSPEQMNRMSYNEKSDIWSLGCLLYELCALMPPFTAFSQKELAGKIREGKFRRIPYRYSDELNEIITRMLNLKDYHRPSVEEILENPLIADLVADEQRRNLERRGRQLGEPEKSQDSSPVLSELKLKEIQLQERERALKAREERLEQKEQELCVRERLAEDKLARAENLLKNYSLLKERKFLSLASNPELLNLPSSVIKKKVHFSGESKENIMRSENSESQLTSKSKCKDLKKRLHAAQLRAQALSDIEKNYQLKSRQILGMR

[15] = target: T6, Serine/threonine-protein kinase Nek2 (Homo sapiens); settings: at 1 µM
[16] = target: Serine/threonine-protein kinase Nek6 (Homo sapiens) (UniProt Q9HC98); settings: at 0.1 µM
[17] = target: Serine/threonine-protein kinase Nek6 (Homo sapiens) (UniProt Q9HC98); settings: at 1 µM
[18] = target: Serine/threonine-protein kinase Nek7 (Homo sapiens) (UniProt Q8TDX7); settings: at 0.1 µM
[19] = target: Serine/threonine-protein kinase Nek7 (Homo sapiens) (UniProt Q8TDX7); settings: at 1 µM
[20] = target: T7, Serine/threonine-protein kinase Nek9 (Homo sapiens) (UniProt Q8TD19); settings: at 0.1 µM;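 note: reported value is the mean percent inhibition of NEK9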
T7 sequence (whole entry): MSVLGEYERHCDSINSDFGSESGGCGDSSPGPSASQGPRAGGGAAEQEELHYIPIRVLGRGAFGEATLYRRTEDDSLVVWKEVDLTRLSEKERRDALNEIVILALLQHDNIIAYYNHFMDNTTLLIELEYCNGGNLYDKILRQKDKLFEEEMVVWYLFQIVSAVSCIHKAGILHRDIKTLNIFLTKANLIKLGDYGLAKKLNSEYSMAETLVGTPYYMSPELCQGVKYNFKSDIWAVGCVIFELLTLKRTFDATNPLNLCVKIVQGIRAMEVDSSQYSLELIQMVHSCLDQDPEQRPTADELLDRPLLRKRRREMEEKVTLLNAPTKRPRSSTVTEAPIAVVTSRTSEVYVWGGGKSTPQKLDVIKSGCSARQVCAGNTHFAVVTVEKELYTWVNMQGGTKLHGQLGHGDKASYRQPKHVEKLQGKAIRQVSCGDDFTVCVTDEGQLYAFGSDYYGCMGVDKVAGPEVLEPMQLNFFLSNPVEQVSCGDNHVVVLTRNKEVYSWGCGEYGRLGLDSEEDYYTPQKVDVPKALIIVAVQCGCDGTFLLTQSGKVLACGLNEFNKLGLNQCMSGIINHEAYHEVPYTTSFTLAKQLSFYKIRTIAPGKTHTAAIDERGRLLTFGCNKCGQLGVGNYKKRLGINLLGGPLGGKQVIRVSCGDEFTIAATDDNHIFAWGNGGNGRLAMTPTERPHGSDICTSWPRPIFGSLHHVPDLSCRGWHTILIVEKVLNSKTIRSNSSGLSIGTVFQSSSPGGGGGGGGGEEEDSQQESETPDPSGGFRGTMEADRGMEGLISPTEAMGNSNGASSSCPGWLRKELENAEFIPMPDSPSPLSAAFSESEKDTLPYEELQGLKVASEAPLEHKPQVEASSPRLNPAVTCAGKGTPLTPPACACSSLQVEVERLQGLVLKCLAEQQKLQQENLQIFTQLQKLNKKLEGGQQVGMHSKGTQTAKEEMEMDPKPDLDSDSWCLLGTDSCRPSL

Chain of Serine/threonine-protein kinase Nek7 (Homo sapiens) (Q8TDX7 whole entry, looked up): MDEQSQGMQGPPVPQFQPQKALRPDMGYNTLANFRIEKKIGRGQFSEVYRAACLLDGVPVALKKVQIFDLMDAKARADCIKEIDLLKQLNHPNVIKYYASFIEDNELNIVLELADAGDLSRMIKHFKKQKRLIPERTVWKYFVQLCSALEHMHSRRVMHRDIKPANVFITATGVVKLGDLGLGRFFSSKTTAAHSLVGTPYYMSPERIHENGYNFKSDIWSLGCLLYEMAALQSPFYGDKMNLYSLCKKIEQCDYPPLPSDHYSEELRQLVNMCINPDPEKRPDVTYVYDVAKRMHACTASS
Chain of Serine/threonine-protein kinase Nek6 (Homo sapiens) (Q9HC98 whole entry): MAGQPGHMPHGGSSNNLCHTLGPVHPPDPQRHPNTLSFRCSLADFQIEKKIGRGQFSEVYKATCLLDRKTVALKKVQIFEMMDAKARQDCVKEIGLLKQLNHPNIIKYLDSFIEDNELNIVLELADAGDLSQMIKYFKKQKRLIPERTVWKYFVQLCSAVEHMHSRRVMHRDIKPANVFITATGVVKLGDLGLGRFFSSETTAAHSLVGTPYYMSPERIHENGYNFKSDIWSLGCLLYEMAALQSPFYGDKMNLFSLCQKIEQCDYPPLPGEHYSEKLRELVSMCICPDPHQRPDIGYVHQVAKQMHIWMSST
Chain of Casein kinase II subunit alpha (Homo sapiens) (P68400 whole entry, looked up): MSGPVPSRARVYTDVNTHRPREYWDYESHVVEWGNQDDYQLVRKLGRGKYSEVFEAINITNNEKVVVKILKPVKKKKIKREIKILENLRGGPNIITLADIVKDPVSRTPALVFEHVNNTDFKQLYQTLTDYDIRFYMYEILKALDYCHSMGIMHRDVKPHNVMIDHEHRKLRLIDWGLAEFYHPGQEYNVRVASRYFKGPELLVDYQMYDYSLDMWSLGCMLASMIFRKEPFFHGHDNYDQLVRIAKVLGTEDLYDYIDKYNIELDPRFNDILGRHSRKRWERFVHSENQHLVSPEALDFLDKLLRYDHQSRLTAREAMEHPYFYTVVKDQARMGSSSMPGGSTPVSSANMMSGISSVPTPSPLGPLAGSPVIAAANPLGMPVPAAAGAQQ
Chain of Sphingosine kinase 1 (Homo sapiens) (Q9NYA1 whole entry): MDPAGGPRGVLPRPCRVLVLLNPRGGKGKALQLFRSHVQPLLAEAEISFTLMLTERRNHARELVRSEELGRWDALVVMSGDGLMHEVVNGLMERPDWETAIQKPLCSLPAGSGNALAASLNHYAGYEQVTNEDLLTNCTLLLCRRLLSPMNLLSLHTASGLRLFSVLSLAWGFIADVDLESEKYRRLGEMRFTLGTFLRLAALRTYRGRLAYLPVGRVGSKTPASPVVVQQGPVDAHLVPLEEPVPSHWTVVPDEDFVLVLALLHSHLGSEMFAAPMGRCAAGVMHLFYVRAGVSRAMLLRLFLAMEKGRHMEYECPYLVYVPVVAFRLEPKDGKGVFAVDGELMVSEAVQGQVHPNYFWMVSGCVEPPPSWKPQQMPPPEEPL

CCc1cccc(NC(=O)Nc2ccc(Oc3ccc4nc(NC(=O)OC)[nH]c4c3)cc2)c1
inhibition [1]: -3.46% | inhibition [2]: -1.39% | inhibition [3]: -2.51% | inhibition [4]: 1.32% | inhibition [5]: 4.86% | inhibition [6]: 4.74% | inhibition [7]: -0.97% | inhibition [8]: 3.09% | inhibition [9]: 2.83% | inhibition [10]: 2.77% | inhibition [11]: 3.32% | inhibition [12]: 0.6% | inhibition [13]: 1.24% | inhibition [14]: 1.78% | inhibition [15]: 1.1% | inhibition [16]: 0.58% | inhibition [17]: 3.24% | inhibition [18]: -1.37% | inhibition [19]: -2.89% | inhibition [20]: 3.74%
